Test results as given in PubChem BioAssay AID651813 (National Center for Advancing Translational Sciences (NCATS), 2012).
About 1,100 (52%) of roughly 2,100 compounds were called active. Roughly 27% stayed inconclusive and do not appear here. So high a share suggests a set chosen from earlier hits. This is one part of the list. Unmarked numbers belong to inactive results. Calls come from the whole dose curve; as a rule, active = well fitted inhibition curve with a large enough effect; inconclusive = small, poorly fitted or top-dose-only effect; inactive = no such curve, though single readings can be large or run the other way.

Molecular target: DNA dC->dU-editing enzyme APOBEC-3G (Homo sapiens) (UniProt Q9HC16)
Test: qHTS for inhibitors of Vif-A3G interactions: Cherry picks counterscreen;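 note: hits raise yellow fluorescence by blocking Vif-driven A3G-eYFP degradation; nearly all actives have a fitted effect of over 70% in size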;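 for max response: max response given as percent of control signal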
Details: HeLa A3G-eYFP + Vif (tagged APOBEC3G with the HIV-1 protein that degrades it), eYFP fluorescence, 24 h
Outline: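 HeLa cells stably expressing A3G-eYFP and Vif were treated for 24 h at 37 deg C with compounds at several concentrations; yellow fluorescence (Ex 488 nm, Em 500-530 nm) read by Acumen Explorer, MG132 as positive control.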
Potency is the fitted concentration of half-maximal effect.

Sequence of DNA dC->dU-editing enzyme APOBEC-3G (Homo sapiens) (Q9HC16 whole entry, looked up): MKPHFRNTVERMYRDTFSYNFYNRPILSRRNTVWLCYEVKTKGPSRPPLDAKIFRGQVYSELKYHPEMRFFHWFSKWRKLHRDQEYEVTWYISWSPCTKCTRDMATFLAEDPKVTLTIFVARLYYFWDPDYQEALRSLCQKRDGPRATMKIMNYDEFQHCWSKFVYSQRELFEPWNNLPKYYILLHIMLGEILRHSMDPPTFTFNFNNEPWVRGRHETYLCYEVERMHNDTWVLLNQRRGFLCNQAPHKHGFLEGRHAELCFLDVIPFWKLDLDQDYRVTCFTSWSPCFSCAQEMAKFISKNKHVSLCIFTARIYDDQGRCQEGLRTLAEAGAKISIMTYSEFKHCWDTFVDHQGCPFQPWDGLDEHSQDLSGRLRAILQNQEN

Compound | Potency | max response
COc1ccc(NC(=O)C(NC(=O)/C=C\c2ccc3c(c2)OCO3)c2ccccc2)cc1 (stereo not given) | – | -17%
COC(=O)C1=COC(C)C2CN3CCc4c([nH]c5cc(OC)c(OC)cc45)C3CC12 (stereo not given) | – | -25.2%
COc1ccc(NC(=O)C2(C)Cc3c(-c4cccc(C(N)=O)c4)ccnc3O2)cn1 (stereo not given) | 7.9 µM (active) | –
Cc1cc(/C=C2\SC(=S)N(Cc3ccco3)C2=O)c(C)n1-c1ccccc1 | 23.1 µM (active) | –
COc1ccc(C(=S)N2CCN(c3cccc(Cl)c3)CC2)c(OC)c1 | 3.53 µM (active) | –
COc1ccccc1NC(=O)c1oc2ccccc2c1NC(=O)c1cccc(OC)c1OC | 5.8 µM (active) | –
N#C/C(=C\c1ccc(Cl)cc1)c1nc2ncccc2[nH]1 | – | -13.6%
c1ccc(-c2cnn3c(-c4ccccc4)c(-c4ccccc4)nc3n2)cc1 | 2.59 µM (active) | –
Cc1ccc(S(=O)(=O)c2cc3ccccc3oc2=Nc2ccc3c(c2)OCO3)cc1 | – | 12.1%
Cc1cccc2cc3c(N)c(C(=O)N4CCc5ccccc54)sc3nc12 | 7.31 µM (active) | –
COc1ccc(NC(=O)C2(C)Cc3c(-c4ccc5c(c4)OCO5)ccnc3O2)cn1 (stereo not given) | 7.04 µM (active) | –
Cc1ccc(S(=O)(=O)Nc2cc(-c3nn(C)c(=O)c4ccccc34)ccc2N2CCOCC2)cc1 | 15.8 µM (active) | –
CCCOc1ccc2cc(C(=O)NCc3ccccc3)c(=O)oc2c1 | – | -5.24%
Cc1ccc(S(=O)(=O)Nc2cc(Cl)c(O)c3ncccc23)cc1 | – | 10.1%
Cc1cc(/C=C/c2ccnc3ccccc23)ccc1N | 18.4 µM (active) | –
COc1cccc(OCc2nc3ncc(Br)cc3[nH]2)c1 | 3.14 µM (active) | –
Cc1cc(/C=N/NC(=O)c2cc3ccccc3o2)c(C)n1C | – | -4.16%
O=C(Nc1ccc(Cl)cc1)Nc1ccon1 | – | -27.2%
CCN(CC)c1ccc(/C=C/c2ccnc3ccccc23)cc1 | 14.6 µM (active) | –
O=C(NN=Cc1c(O)ccc2ccccc12)c1ccc2c(c1)OCO2 | – | 1.53%
Cn1cc(/C=C/c2ccnc3ccccc23)c2ccccc21 | 20.6 µM (active) | –
COc1cc2cc(-c3ccc(OC)c(OC)c3C)nc(N)c2cc1OC | 2.8 µM (active) | –
Cc1ccc(C)c(NC(=O)N2CC=C(c3c[nH]c4ccccc34)CC2)c1 | 16.4 µM (active) | –
COC(=O)C1=C(C)NC2=C(C(=O)CC(c3cccs3)C2)C1c1ccsc1 (stereo not given) | 12.5 µM (active) | –
N#Cc1cc2ccccc2nc1SCC(=O)Nc1ccccc1N1CCOCC1 | – | -5.1%
COc1ccc2c(c1)/C(=C\c1cccc(/C=C3/C(=O)Nc4ccc(OC)cc43)n1)C(=O)N2 | – | -72.2%
COc1cccc2sc(Nc3nc(-c4cc5ccccc5oc4=O)cs3)nc12 | 3.96 µM (active) | –
CCCCOc1ccc(-c2cc(C(F)(F)F)c(C#N)c(SCC(=O)O)n2)cc1 | 23.1 µM (active) | –

Compound | Potency | max response
CC1(C(=O)NCc2ccco2)Cc2c(-c3cccc(C(N)=O)c3)ccnc2O1 (stereo not given) | 7.04 µM (active) | –
CN1CCN(c2ccc([N+](=O)[O-])cc2C(=O)c2ccc(Br)cc2)CC1 | 4.98 µM (active) | –
O=C(NCc1cc(C(F)(F)F)ccc1Cl)c1cccc2c1C(=O)c1ccc(N3CCC(Cc4ccccc4)CC3)cc1S2(=O)=O | 14 µM (active) | –
Cc1[nH]c2ccccc2c1/C=N/NC(=O)c1cc(-c2ccncc2)nc2ccccc12 | 9.94 µM (active) | –
CCN1C/C(=C\c2cccc([N+](=O)[O-])c2)C(=O)/C(=C/c2cccc([N+](=O)[O-])c2)C1 | 11.2 µM (active) | –
Cc1ccc2nc(NS(=O)(=O)c3ccc(Cl)cc3)c(Nc3ccc(C(=O)O)cc3)nc2c1 | – | 2.4%
CC(NC(=S)Nc1cccc(C(F)(F)F)c1)C(C)(C)C (stereo not given) | – | 21.6%
CCN(CC)C(=O)Cn1c(=O)n(-c2ccccc2)c(=O)c2c3c(sc21)CCC3 | – | -20.5%
COc1cc(OC)c(C2Nc3cccc4cccc(c34)N2)c(OC)c1 | – | 3.06%
CCC(C)n1c(NC(=O)c2ccccc2)c(C#N)c2nc3ccccc3nc21 (stereo not given) | 18.4 µM (active) | –
CN1C(=O)/C(=C\c2ccc(N(C)C)cc2)OC1=S | 2.8 µM (active) | –
CCc1ccc2nc(SCC(=O)N3CC(=O)Nc4ccccc43)c(C#N)cc2c1 | 12.5 µM (active) | –
Cc1ccc(C)c(Cn2c(=O)n(CCCC(=O)NCc3ccco3)c(=O)c3sccc32)c1 | 14 µM (active) | –
C=C(/C=C/c1ccc(N(C)C)cc1)c1nc2ccccc2s1 | 16.4 µM (active) | –
COc1ccc(C(=O)C[n+]2cc(Br)cc3ccccc32)cc1 | 8.2 µM (active) | –
CC1(C(=O)NCc2ccccc2)Cc2c(-c3cccc(C(N)=O)c3)ccnc2O1 (stereo not given) | 6.27 µM (active) | –
CCN(CCCN(C)C)c1ccc(/C=C/c2ccnc3ccccc23)cc1 | 18.4 µM (active) | –
Cc1ccc(CNC(=O)c2cccc3c2C(=O)c2ccc(N4CCCCC4)cc2S3(=O)=O)cc1 | 18.4 µM (active) | –
COc1cc(Cl)c(C)cc1NC(=O)CN1CCN(C(=O)C2CC2)CC1 | – | -28.2%
CC(CC(=O)Nc1ccc2c(c1)c(=O)n(C)n2-c1ccccc1F)c1ccccc1 (stereo not given) | 15.8 µM (active) | –
Cn1c(=O)c2cc(NC(=O)NCc3ccc(F)cc3)ccc2n1C/C=C/c1ccccc1 | 5.59 µM (active) | –
Cc1ccc(CSc2nc(-c3ccc(C(C)(C)C)cc3)nc3cc(=O)[nH]n23)cc1 | – | 28.6%
CC(/C=C/c1ccc(N(C)C)cc1)=N\N=C(/N)SC1CC(=O)N(c2ccc(C(=O)O)cc2)C1=O (stereo not given) | – | -29.3%
CN(C)CCCN(C(=O)/C=C/c1cccs1)c1nc2ccc(F)cc2s1 | – | -22.2%
CCCCCCNc1ccc(/C=C/c2ccnc3ccccc23)cc1 | 18.4 µM (active) | –
COCCN1C(=O)/C(=C/c2ccc(N3CCCC3)cc2C)SC1=S | 4.11 µM (active) | –
C(=Cc1c[nH]c2ccccc12)c1nccc2ccccc12 | 20.6 µM (active) | –
